Reference: PubChem BioAssay (NCI)
Where “and” joins values, the source holds several entries; their conditions need not be identical. Equal entries are not always repeated. About 83,000 compounds went through this panel and 20% of them were active in at least one assay; those are over-represented in the sample as a whole.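 Plates (96-well) were seeded with cells, treated with compound at one concentration, and incubated for 48 hours before percent growth was determined.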 Calls of active or inactive are those of the source. Rule for the calls: active = growth percent below 10; inactive = the rest.

Key:
Experiment in all cases: NCI-60 one-dose screen, 48 h (100 = growth as untreated, 0 = no growth, -100 = all killed)
Conditions in all cases: 10 µM unless noted
HCT-15 colon = tested on: HCT-15 colon
HT29 colon = tested on: HT29 colon
SNB-75 CNS = tested on: SNB-75 CNS
SNB-19 CNS = tested on: SNB-19 CNS
U251 CNS = tested on: U251 CNS
PC-3 prostate = tested on: PC-3 prostate
SK-MEL-5 melanoma = tested on: SK-MEL-5 melanoma
UACC-62 melanoma = tested on: UACC-62 melanoma
LOX IMVI melanoma = tested on: LOX IMVI melanoma
SK-MEL-28 melanoma = tested on: SK-MEL-28 melanoma

Measured: growth

CNC(=O)Oc1ccc(Cl)cc1SSc1cc(Cl)ccc1OC(=O)NC
inactive: HCT-15 colon 72.7% | HT29 colon 106% | SNB-75 CNS 86.8% | SNB-19 CNS 86.8% | U251 CNS 52.7% | PC-3 prostate 73% | SK-MEL-5 melanoma 43.4% | UACC-62 melanoma 49.7% | LOX IMVI melanoma 85.8% | SK-MEL-28 melanoma 82%

O=C(O)c1ccc(=O)[nH]c1
inactive: HCT-15 colon 97.5% and 103% | HT29 colon 109% and 97.7% | SNB-75 CNS 101% and 91.6% | SNB-19 CNS 94.4% and 102% | U251 CNS 97.5% and 91% | PC-3 prostate 103% and 90.1% | SK-MEL-5 melanoma 101% and 100% | UACC-62 melanoma 88.7% and 98.6% | LOX IMVI melanoma 103% and 93.4% | SK-MEL-28 melanoma 106% and 110%

CO[C@H]1[C@H](O[C@@H]2C[C@@H]3C/C=C/C(=O)O[C@@H](CO)C[C@H](O)[C@@H]4C[C@H](C)[C@H](C/C=C\C=C\[C@H](C)C[C@H](C2)O3)O4)O[C@@H](C)[C@H](O)[C@H]1O
inactive: HCT-15 colon 47.4% | HT29 colon 66.1% | SNB-75 CNS 56.7% | SNB-19 CNS 52.2% | U251 CNS 40.3% | PC-3 prostate 35% | SK-MEL-5 melanoma 19.2% | UACC-62 melanoma 61.8% | LOX IMVI melanoma 59.7% | SK-MEL-28 melanoma 76.1%

O=[N+]([O-])c1ccc2scc3c4ccccc4nc-3c2c1
inactive: SNB-19 CNS 46.7%
active: HCT-15 colon -36.7% | HT29 colon -47% | SNB-75 CNS -42% | U251 CNS -92.4% | PC-3 prostate -53.4% | SK-MEL-5 melanoma 8.28% | UACC-62 melanoma -61% | LOX IMVI melanoma -87.1% | SK-MEL-28 melanoma -56.1%

N#CCN(CC#N)[N+](=O)[O-]
inactive: HCT-15 colon 108% | HT29 colon 103% | SNB-75 CNS 89.8% | SNB-19 CNS 99.1% | U251 CNS 104% | PC-3 prostate 95.4% | SK-MEL-5 melanoma 103% | UACC-62 melanoma 98.2% | LOX IMVI melanoma 109% | SK-MEL-28 melanoma 106%

CCCn1cc2c3c(cccc31)[C@H]1C[C@@H](C)CN(C)[C@@H]1C2
inactive: HCT-15 colon 84.1% | HT29 colon 45% | SNB-75 CNS 58.2% | SNB-19 CNS 91.2% | U251 CNS 86.7% | PC-3 prostate 72.3% | UACC-62 melanoma 93.2% | LOX IMVI melanoma 88.5% | SK-MEL-28 melanoma 97.7%

O=S(OO)c1cc(Cl)c(O)c(Cl)c1 (configuration not stated)
inactive: HCT-15 colon 99.2% | HT29 colon 113% | SNB-75 CNS 78.5% | SNB-19 CNS 104% | U251 CNS 94% | PC-3 prostate 94.7% | UACC-62 melanoma 101% | LOX IMVI melanoma 96.4% | SK-MEL-28 melanoma 98.9%

CC1(C)S[C@H]2CC[C@H]3OC(=O)[C@@H]1N23
inactive: HCT-15 colon 106% | HT29 colon 106% | SNB-75 CNS 90.9% | SNB-19 CNS 101% | U251 CNS 115% | PC-3 prostate 87% | UACC-62 melanoma 93.4% | LOX IMVI melanoma 103% | SK-MEL-28 melanoma 108%

Cc1cc(Br)c([N+](=O)[O-])cc1[N+](=O)[O-]
inactive: HCT-15 colon 76.1% | HT29 colon 103% | SNB-75 CNS 108% | SNB-19 CNS 103% | U251 CNS 103% | PC-3 prostate 91.4% | SK-MEL-5 melanoma 100% | UACC-62 melanoma 102% | LOX IMVI melanoma 19.7% | SK-MEL-28 melanoma 116%

CC[C@H](C)[C@H](NC(=O)[C@H]1CCCCN1C)C(=O)N(C)[C@H](C(=O)NC12CC(C(=O)N[C@@H](Cc3ccccc3)C[C@H](C)C(=O)OC)(C1)C2)C(C)C
inactive: HCT-15 colon 101% | HT29 colon 87.3% | SNB-75 CNS 92.7% | SNB-19 CNS 100% | U251 CNS 96.7% | PC-3 prostate 100% | UACC-62 melanoma 102% | LOX IMVI melanoma 92.1% | SK-MEL-28 melanoma 110%

Cc1ccc(NC2=N[C@]34CC(=O)CC[C@]3(C)[C@H]3CC[C@]5(C)C(=O)CC[C@H]5[C@@H]3C[C@@H]4S2)c(C)c1
inactive: SNB-75 CNS 35.1% | SNB-19 CNS 44% | U251 CNS 18.4% | PC-3 prostate 15.8% | UACC-62 melanoma 39% | SK-MEL-28 melanoma 50.8%
active: HCT-15 colon 0.807% | HT29 colon 3.81% | LOX IMVI melanoma -16.6%

O=C/C=C/c1ccco1
inactive: HCT-15 colon 106% | HT29 colon 95.1% | SNB-75 CNS 80.5% | SNB-19 CNS 106% | U251 CNS 95.1% | PC-3 prostate 83.7% | SK-MEL-5 melanoma 113% | LOX IMVI melanoma 98.2% | SK-MEL-28 melanoma 114%

CC[C@H](C)[C@H](NC(=O)[C@H]1CCCCN1C)C(=O)N(C)[C@H](C[C@@H](OC(C)=O)c1nc(C(=O)N[C@@H](Cc2ccccc2)C[C@H](C)C(=O)O)cs1)C(C)C
active: HCT-15 colon 9.59% | HT29 colon -18.7% | LOX IMVI melanoma 9.84%
inactive: SNB-75 CNS 31.4% | SNB-19 CNS 36.7% | U251 CNS 15% | PC-3 prostate 26.1% | UACC-62 melanoma 52.8% | SK-MEL-28 melanoma 50.6%

C[C@]12CCc3sc(Nc4ccc(OC(F)(F)F)cc4)nc3C1=CC[C@@H]1[C@@H]2CC[C@]2(C)C(=O)CC[C@@H]12
inactive: HCT-15 colon 38.3% | HT29 colon 13% | SNB-75 CNS 68.6% | SNB-19 CNS 56.5% | U251 CNS 34.1% | PC-3 prostate 38.6% | SK-MEL-5 melanoma 95.9% | UACC-62 melanoma 63.4% | LOX IMVI melanoma 34.8% | SK-MEL-28 melanoma 65.3%

CCN(CC)CCn1c(=O)n(C)c2ccccc21
inactive: HCT-15 colon 114% | HT29 colon 112% | SNB-75 CNS 97% | SNB-19 CNS 113% | U251 CNS 96.3% | PC-3 prostate 96.8% | UACC-62 melanoma 109% | LOX IMVI melanoma 98.4% | SK-MEL-28 melanoma 114%

NC(=O)c1c(Br)c(Br)c(Br)c(Br)c1C(=O)O (tested in a mixture with another compound)
inactive: HCT-15 colon 92.8% and 106% | HT29 colon 106% and 103% | SNB-75 CNS 115% and 95.8% | SNB-19 CNS 96.6% and 104% | U251 CNS 95.4% and 96.2% | PC-3 prostate 90.8% and 86.6% | UACC-62 melanoma 83.7% and 104% | LOX IMVI melanoma 31.8% and 101% | SK-MEL-28 melanoma 110% and 108%

C=CC[PH+](c1ccccc1)c1ccccc1.C=CC[PH+](c1ccccc1)c1ccccc1.[Pt+2].[S-]c1nc2ccccc2[nH]1.[S-]c1nc2ccccc2[nH]1
active: HT29 colon -30.4% | SNB-75 CNS -64.5% | SNB-19 CNS 5.65% | U251 CNS -83% | PC-3 prostate 9.47% | UACC-62 melanoma -48.9% | LOX IMVI melanoma -95% | SK-MEL-28 melanoma -47.1%
inactive: HCT-15 colon 70%

COc1cc(-c2ccc(N)c(OC)c2)ccc1N
inactive: HCT-15 colon 110% | HT29 colon 97.5% | SNB-75 CNS 76.9% | SNB-19 CNS 102% | U251 CNS 99.2% | PC-3 prostate 105% | SK-MEL-5 melanoma 105% | LOX IMVI melanoma 88.9% | SK-MEL-28 melanoma 111%

OCCN=Cc1c[nH]c2ccccc12
inactive: HCT-15 colon 105% | HT29 colon 102% | SNB-75 CNS 75% | SNB-19 CNS 101% | U251 CNS 103% | PC-3 prostate 90.5% | UACC-62 melanoma 90.9% | LOX IMVI melanoma 95.2% | SK-MEL-28 melanoma 111%

COc1ccn(C)c(=O)c1C#N
inactive: HCT-15 colon 101% | HT29 colon 78.8% | SNB-75 CNS 114% | SNB-19 CNS 109% | U251 CNS 92% | PC-3 prostate 94.7% | UACC-62 melanoma 95.9% | LOX IMVI melanoma 97% | SK-MEL-28 melanoma 106%

O=C1C=C(N2CC2)c2ccccc2C1=O
inactive: HCT-15 colon 79.6% | HT29 colon 73.4% | SNB-75 CNS 90.2% | SNB-19 CNS 82.7% | U251 CNS 65.3% | PC-3 prostate 44.3% | UACC-62 melanoma 97.8% | LOX IMVI melanoma 39% | SK-MEL-28 melanoma 111%

C[C@]12CC[C@H]3[C@@H](C[C@@H]4SC(Nc5ccccc5)=N[C@@]45C/C(=N/O)CC[C@]35C)[C@@H]1CCC2=O
inactive: HCT-15 colon 44.3% | HT29 colon 32.1% | SNB-75 CNS 76% | SNB-19 CNS 60.3% | U251 CNS 37.5% | PC-3 prostate 60.5% | UACC-62 melanoma 86% | SK-MEL-28 melanoma 73.3%
active: LOX IMVI melanoma -4.53%

CC(=O)Nc1nc2c(s1)C1=CC[C@H]3[C@@H]4CC[C@H](OC(C)=O)[C@@]4(C)CC[C@@H]3[C@@]1(C)CC2
inactive: HCT-15 colon 40.3% | HT29 colon 26.6% | SNB-19 CNS 62% | U251 CNS 43.9% | PC-3 prostate 59.2% | UACC-62 melanoma 49.5% | LOX IMVI melanoma 63.5% | SK-MEL-28 melanoma 54.7%
active: SNB-75 CNS 0.377%

CCCCCCCCCCCCCCCC[N+](C)(C)C
-74.7% (active) and 25.6% (inactive): SK-MEL-28 melanoma
-37.7% (active) and 23.9% (inactive): HCT-15 colon
-63% (active) and 25.6% (inactive): UACC-62 melanoma
active: HT29 colon -64% and -42.4% | SNB-75 CNS -77.5% and -23.3% | SNB-19 CNS -71.2% and -40.6% | U251 CNS -75.5% and -94.2% | PC-3 prostate -40.8% and -32.8% | LOX IMVI melanoma -71.6% and -73.9%

C[C@]12CC[C@H]3[C@@H](CC=C4c5nc(N)sc5CC[C@@]43C)[C@@H]1CC[C@@H]2O
inactive: HCT-15 colon 98.4% | HT29 colon 95.5% | SNB-75 CNS 89.9% | SNB-19 CNS 99.2% | U251 CNS 97.4% | PC-3 prostate 98.5% | UACC-62 melanoma 87.8% | LOX IMVI melanoma 104% | SK-MEL-28 melanoma 113%
